Test results reported in PubChem BioAssay (Tox21).
Values joined by “and” are separate entries in the source; they are usually repeats but may differ in a detail not shown here. Equal values may be shown once. Records with an inconclusive call do not appear. Entries that show only a call come without a potency. Some structures have more than one record in an assay (separate samples or runs), and their calls can disagree. Active and inactive are the calls of the source. Calls follow the shape of the dose curve; as a rule, active = well fitted curve in the direction sought with a large enough effect in the repeat runs; inconclusive = weak or mixed curves; inactive = no such curve, though single readings can be large; an effect the other way counts as inactive or inconclusive.

Test system: not listed separately
Test: qHTS assay to identify small molecule antagonists of the constitutive androstane receptor (CAR) signaling pathway - cell viability counter screen (AID 1224837); also: nearly all actives have a fitted effect of over 45% in size
Conditions: HepG2-CYP2B6-hCAR viability, CellTiter-Fluor, 23 h, co-treated with 50 nM CITCO; series mostly up to 92.4 µM
How it was run: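 Cytotoxicity counter-screen: CellTiter-Fluor fluorescence after 23 h compound exposure (15-point qHTS) in double-stable HepG2-CYP2B6-hCAR cells, with 50 nM CITCO added.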

Structure (SMILES)	Potency
O=C1N=C(O)CN1/N=C/c1ccc(-c2ccc([N+](=O)[O-])cc2)o1	inactive
Nc1cc(-c2ccncc2)c[nH]c1=O	inactive
CCC(=O)O	inactive
Cc1cc(O)cc(C)c1Cl	inactive
Oc1c(Cl)cc(Cl)c(Cl)c1Cl	inactive
C=C1CC[C@H](O)CC1=C/C=C1\CCC[C@]2(C)[C@@H]([C@H](C)/C=C/[C@H](C)C(C)C)CC[C@@H]12	inactive
CC(C)n1c(/C=C/[C@@H](O)C[C@@H](O)CC(=O)O)c(-c2ccc(F)cc2)c2ccccc21	inactive
CCCCCCCCCC(=O)O	inactive
CC1=C(CC(=O)O)c2cc(F)ccc2/C1=C\c1ccc(S(C)=O)cc1 (stereo not drawn)	inactive
COC(=O)c1ccccc1O	inactive
Clc1cc(Cl)c(Cl)cc1Cl	inactive
CC1(C)O[C@@H]2C[C@H]3[C@@H]4C[C@H](F)C5=CC(=O)CC[C@]5(C)[C@H]4[C@@H](O)C[C@]3(C)[C@]2(C(=O)CO)O1	inactive
O=C(c1ccc(O)cc1)c1ccc(O)cc1O	inactive
CC1(C)CC(N=C=O)CC(C)(CN=C=O)C1 (stereo not drawn)	inactive

Target: Nuclear receptor subfamily 1 group I member 3 (Homo sapiens) (UniProt Q14994)
Sequence (Q14994 whole entry, looked up): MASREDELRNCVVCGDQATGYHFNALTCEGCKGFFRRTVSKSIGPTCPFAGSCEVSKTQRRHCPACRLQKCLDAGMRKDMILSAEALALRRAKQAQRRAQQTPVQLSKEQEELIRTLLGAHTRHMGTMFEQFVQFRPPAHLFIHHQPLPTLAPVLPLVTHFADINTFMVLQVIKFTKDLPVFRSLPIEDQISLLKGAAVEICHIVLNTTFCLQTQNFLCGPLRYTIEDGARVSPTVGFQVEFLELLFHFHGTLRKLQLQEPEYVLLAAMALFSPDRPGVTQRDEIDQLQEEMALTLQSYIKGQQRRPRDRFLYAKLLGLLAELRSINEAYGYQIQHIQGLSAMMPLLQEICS
Test: qHTS assay to identify small molecule antagonists of the constitutive androstane receptor (CAR) signaling pathway (AID 1224838);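 also: HepG2 cells stably expressing hCAR with CYP2B6 luciferase reporter stimulated by CITCO; nearly all actives have a fitted effect of over 40% in size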; also: potency is read from the fitted curve at half-maximal effect
Conditions: HepG2-CYP2B6-hCAR luciferase, CITCO-stimulated, 24 h; series mostly up to 92.4 µM
How it was run: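 Antagonism measured as luciferase signal (ONE-Glo, 30 min, room temperature) in CAR-stimulated cells: HepG2-CYP2B6-hCAR double-stable line exposed 24 hr at 37 C to compound in a 15-point series plus 50 nM CITCO.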

Structure (SMILES)	Potency
Cc1cc(NS(=O)(=O)c2ccc(N)cc2)no1	inactive
O=C1N=C(O)CN1/N=C/c1ccc(-c2ccc([N+](=O)[O-])cc2)o1	inactive
CC(C)(N=C=O)c1cccc(C(C)(C)N=C=O)c1	inactive
CCCCC/C=C\C/C=C\CCCCCCCC(=O)OC	inactive
CCCCCCCCCCCCN	inactive
Oc1ccc(OCc2ccccc2)cc1	inactive
CC1CC(OC(=O)c2ccccc2O)CC(C)(C)C1 (stereo not drawn)	inactive
CC1Cc2ccccc2N1NC(=O)c1ccc(Cl)c(S(N)(=O)=O)c1 (stereo not drawn)	inactive
CC(C)NCC(O)COc1cccc2ccccc12 (stereo not drawn)	inactive
Cc1cc(Cc2ccc(N)c(C)c2)ccc1N	inactive
C=C1CC[C@H](O)CC1=C/C=C1\CCC[C@]2(C)[C@@H]([C@H](C)/C=C/[C@H](C)C(C)C)CC[C@@H]12	inactive
CN(C)c1ccc(C(=N)c2ccc(N(C)C)cc2)cc1	52.4 µM (active)
CC(=O)CCc1ccccc1	inactive
O=Nc1ccc(O)cc1	inactive
CC1=C(CC(=O)O)c2cc(F)ccc2/C1=C\c1ccc(S(C)=O)cc1 (stereo not drawn)	inactive
C/C=C(C)/C=C/C=C(C)C	inactive
COC(=O)c1ccc(C(=O)OC)cc1	6.95 µM (active) and inactive
O=C(c1ccc(O)cc1)c1ccc(O)cc1O	inactive
CCCCC(CC)COC(=O)CCCCCCCC(=O)OCC(CC)CCCC (stereo not drawn)	24.3 µM (active) and inactive
COC(=O)Nc1nc2ccc(Sc3ccccc3)cc2[nH]1	inactive
CC(C)(C)C1CCC(O)CC1 (stereo not drawn)	inactive
CCCCC(CC)COC(C)=O (stereo not drawn)	inactive
CC1COc2ccccc2N1C(=O)C(Cl)Cl (stereo not drawn)	inactive
S=c1nc[nH]c2nc[nH]c12	1.5 µM (active) and 3.35 µM (active)
